Experimental data reported in PubChem BioAssay (NCATS).
A number with no mark means an inactive call. Calls come from the whole dose curve; as a rule, active = well fitted curve in the direction sought with a large enough effect; inconclusive = small, poorly fitted or top-dose-only effect, or another doubt; inactive = no such curve, though single readings can be large; an effect the other way counts as inactive or inconclusive. Inconclusive results are not listed.

Tested on: not listed separately
Experiment: KB-8-5-11 P-gp reporter qHTS against the NCATS DSHEA and TCM libraries (AID 1919977); note: 0% is about no effect
Details: KB-8-5-11 cells; series mostly up to 26.1 µM; activity change, negative = inhibition: at the top concentration
Text: Assay Development and Screening Technology Laboratory (ADST)
National Center for Advancing Translational Sciences (NCATS), Rockville, MD
National Institute of Health (NIH), Bethesda, Maryland
Dietary Supplements and Natural Products have minor oversight of their safety and efficacy. We assembled a collection of Dietary Supplements and Natural Products (DSNP) as well as Traditional Chinese Medicinal (TCM) Plant extracts, which were screened against an in vitro panel of assays, including a liver cytochrome p450 enzyme panel, CAR/PXR signaling pathways, and P-gp transporter assays, to assess their activity. This pipeline facilitated the interrogation of Natural Product-Drug Interaction (NaPDI) through prominent metabolizing pathways. In addition, we compared the activity profiles of the DSNP/TCM substances with those of an approved drug collection. Many of the approved drugs have well-annotated mechanisms of action (MOA) while the MOAs for most of the DSNP and TCM samples remain unknown. Based on the premise that compounds with similar activity profiles tend to share similar targets or MOA, we clustered the library activity profiles to identify overlap with the NCATS Pharmaceutical Collection to predict the MOAs of the DSNP/TCM substances. Overall, we highlight four significant bioactivity profiles (measured by p-values) as examples of this prediction. To assess broad cytotoxicity, we employed screening against a HepG2 cell line. In addition, transporter-mediated drug interactions are utilized in the characterization of DDIs using a P-glycoprotein (P-gp) assays. To profile potential P-gp activity, a differential cell viability was measured against two cell lines: a parental KB-3-1 human cervical adenocarcinoma cell line and the drug-resistant subline KB-8-5-11 that overexpresses P-gp.
To this end, we profiled both collections for potential CAR and/or PXR activity, employing a previously published 1536-well qHTS assay.
[1] Lee TD, et al. A High-Throughput Screen of a Library of Therapeutics Identifies Cytotoxic Substrates of P-glycoprotein. Mol Pharmacol. Nov 2019;96(5):629-640. doi:10.1124/mol.119.115964
PROTOCOL TABLE (as described by Inglese J, Shamu CE and Guy RK. 2007)
SEQUENCE No. (e.g., 1, 2, 3, etc.); PARAMETER (e.g., Cells, Incubation, Reagent, etc.); VALUE; DESCRIPTION.
1; Cells; 5 uL; KB-8-5-11 cells, white solid-bottom tissue treated Greiner plate.
2; Incubation; 4 hrs; 37C, 95% humidity, 5% CO2.
3; Compounds and control; 23 nL; Kalypsis pin tool (Wako USA) equipped with a 1536-well pin head to transfer to the assay plates.
4; Incubation; 72 hrs; 37C, 95% humidity, 5% CO2.
5; Reagent; 2.5 uL; CellTiter-Glo.
6; Centrifuge; 1000 RPM; 15 seconds.
7; Incubation; 30 min; room temperature.
8; Read; Luminescence; ViewLux plate reader. […]
In the case of `CNC(C)C(O)c1ccc(O)cc1` (stereo not given), the “activity change, negative = inhibition” value is reported as 6.62%. With `COC1=CC(=O)O[C@@H](/C=C/c2ccccc2)C1` the “activity change, negative = inhibition” value was -13.8%. With `O=Cc1ccco1` the “activity change, negative = inhibition” value was 8.76%. With `O=C/C=C/c1ccccc1` the “activity change, negative = inhibition” value was 1.43%.

Tested on: not listed separately
Experiment: qHTS Counterscreen for compound interference against the NCATS DSHEA and TCM libraries (AID 1919978);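 note: compounds preincubated with 1 µM D-luciferin or buffer before detection reagent; % of control where 0% means no effect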
Details: firefly luciferase detection reagent interference, luminescence
In short: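 With 1 uM D-luciferin or phosphate buffer only, compounds at final 19.5 nM–39.8 uM were incubated for 15 min at room temperature. Luciferase detection reagent was then added, and luminescence was measured after a further 30 min at room temperature.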
Work on `CNC(C)C(O)c1ccc(O)cc1` (stereo not given) yielded a max response of -3.49%. `COC1=CC(=O)O[C@@H](/C=C/c2ccccc2)C1` gave a max response of -0.203%. Work on `O=Cc1ccco1` yielded a max response of -3.87%. `O=C/C=C/c1ccccc1` gave a max response of 1.86%.

Tested on: not listed separately
Experiment: Dual reporter qHTS for agonist of Pregnane X Receptor (hPXR) against the NCATS DSHEA and TCM libraries: Fluorescence readout (AID 1920058); note: 0% is about no effect
Details: PXR dual reporter cells; series mostly up to 40 µM; activation: at the top concentration
In short: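 Measures viability of the PXR reporter HepG2 line by protease-substrate fluorescence (405/540 nm), taken 1 h after CellTiter-Fluor addition. Substances are tested as concentration series over a ~24 h exposure, with rifampicin as agonist control.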
With `CNC(C)C(O)c1ccc(O)cc1` (stereo not given) the “activation” value was 9.87%. For `COC1=CC(=O)O[C@@H](/C=C/c2ccccc2)C1`, the “activation” value was 17.5%. With `O=Cc1ccco1` the “activation” value was 14.9%. In the case of `O=C/C=C/c1ccccc1`, the “activation” value is reported as -11%.

Biological target: Nuclear receptor subfamily 1 group I member 2 (Homo sapiens) (UniProt O75469)
Sequence (O75469 whole entry, looked up): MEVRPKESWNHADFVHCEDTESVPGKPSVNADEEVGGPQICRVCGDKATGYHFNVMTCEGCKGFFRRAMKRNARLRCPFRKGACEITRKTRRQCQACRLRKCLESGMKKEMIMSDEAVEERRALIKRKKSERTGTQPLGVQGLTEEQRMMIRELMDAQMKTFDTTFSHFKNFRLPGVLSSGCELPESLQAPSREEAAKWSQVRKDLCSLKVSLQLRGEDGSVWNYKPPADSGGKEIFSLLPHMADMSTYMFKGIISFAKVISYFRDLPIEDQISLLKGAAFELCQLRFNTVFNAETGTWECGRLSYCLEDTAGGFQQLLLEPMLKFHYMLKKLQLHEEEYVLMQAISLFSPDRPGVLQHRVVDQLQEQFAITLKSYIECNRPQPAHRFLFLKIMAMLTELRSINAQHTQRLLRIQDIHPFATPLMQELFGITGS
Experiment: Dual reporter qHTS for agonist of Pregnane X Receptor (hPXR) against the NCATS DSHEA and TCM libraries: Luminescence readout (AID 1920059); note: 0% is about no effect
Details: hPXR dual reporter cells, luciferase luminescence agonist; series mostly up to 40 µM; activation: at the top concentration
In short: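 Luminescent PXR reporter read (ONE-Glo) after a CellTiter-Fluor viability read, following 24 h, 37C treatment of HepG2 cells stably carrying hPXR-Luc.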
With `CNC(C)C(O)c1ccc(O)cc1` (stereo not given) the “activation” value was 12.5%. In the case of `COC1=CC(=O)O[C@@H](/C=C/c2ccccc2)C1`, the “activation” value is reported as 15.9%. In the case of `O=C/C=C/c1ccccc1`, the “activation” value is reported as 5.8%.
